Experimental data: PubChem BioAssay (Tox21)
Records with an inconclusive call do not appear. Activity calls are given as the source filed them. Unless noted, calls follow the shape of the dose curve; as a rule, active = well fitted curve in the direction sought with a large enough effect in the repeat runs; inconclusive = weak or mixed curves; inactive = no such curve, though single readings can be large; an effect the other way counts as inactive or inconclusive.

How the values were obtained:
[1] = qHTS assay to identify small molecule antagonists of the sonic hedgehog signaling (Shh) pathway (AID 1259369; calls by dose curve; also: nearly all actives have a fitted effect of over 45% in size; also: potency is read from the fitted curve at half-maximal effect); conditions: NIH/3T3 Gli1-Luc reporter, Shh antagonist, luminescence 24 h; series mostly up to 92.4 µM
Summary of the method: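 Cells are plated and held 4hr at 37 C, compounds (DMSO) are pinned in, conditioned medium is added to stimulate the pathway, and after 24hr luciferase reagent is added for 30min before luminescence is read.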

[2] = biological target: Estrogen receptor beta (Homo sapiens) (UniProt Q92731); test: qHTS assay to identify small molecule agonists of the estrogen receptor beta (ER-beta) signaling pathway (AID 1259377; active = well fitted activation curve with a large enough effect in the signal ratio in the repeat runs, not every such curve was filed as active; the % refers to the signal ratio); conditions: ER-beta-UAS-bla HEK293T, beta-lactamase FRET ratio, 16 h; series mostly up to 92.4 µM
Chain of Estrogen receptor beta (Homo sapiens) (Q92731 whole entry, looked up): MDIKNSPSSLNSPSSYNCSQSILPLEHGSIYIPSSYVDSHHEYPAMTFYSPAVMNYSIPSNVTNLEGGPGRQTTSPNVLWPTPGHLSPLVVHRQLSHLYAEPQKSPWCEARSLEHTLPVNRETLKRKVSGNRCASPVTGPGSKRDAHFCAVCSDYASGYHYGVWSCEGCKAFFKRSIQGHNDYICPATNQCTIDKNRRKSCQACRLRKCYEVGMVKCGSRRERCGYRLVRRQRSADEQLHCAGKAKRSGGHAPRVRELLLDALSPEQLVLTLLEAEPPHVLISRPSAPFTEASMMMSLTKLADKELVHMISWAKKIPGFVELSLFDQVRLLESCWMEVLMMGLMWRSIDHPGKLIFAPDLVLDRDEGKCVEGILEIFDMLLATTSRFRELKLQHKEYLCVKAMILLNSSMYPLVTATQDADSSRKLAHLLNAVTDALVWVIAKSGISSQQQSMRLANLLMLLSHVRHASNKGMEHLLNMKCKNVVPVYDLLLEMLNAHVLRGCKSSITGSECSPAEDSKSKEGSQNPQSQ
Summary of the method: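 Read-out: beta-lactamase FRET fluorescence. Cell line: ER-beta-UAS-bla HEK293T in 2% charcoal-stripped FBS. Exposure: 16 hr at 37C. Substrate step: 2 h at room temperature.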

[3] = biological target: Estrogen receptor beta (Homo sapiens) (UniProt Q92731); test: qHTS assay to identify small molecule antagonists of the estrogen receptor beta (ER-beta) signaling pathway (AID 1259378; active = well fitted inhibition curve with a large enough effect in the signal ratio in the repeat runs, not every such curve was filed as active; the % refers to the signal ratio); conditions: ER-beta-UAS-bla HEK293T, beta-lactamase FRET ratio, 16 h; series mostly up to 92.4 µM
Summary of the method: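 Antagonist mode: compounds added to beta-lactamase reporter HEK293T ER-beta-UAS cells stimulated with E2 (1nM final), 16 hr at 37C. LiveBLAzer B/G FRET substrate, 2 hours room temperature, fluorescence read-out.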

[4] = qHTS assay to identify small molecule agonists of the androgen receptor (AR) signaling pathway in the presence of an antagonist - cell viability counter screen (AID 1259379); conditions: MDA-kb2 viability, CellTiter-Fluor, 16 h; series mostly up to 92.4 µM;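 also: MDA-kb2 human breast cancer cells carrying an MMTV luciferase reporter; nearly all actives have a fitted effect of over 25% in size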
Summary of the method: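 Cytotoxicity is assessed by CellTiter-Fluor in MDA-kb2 cells carrying an MMTV-driven luciferase reporter. Cells receive 3.0uM nilutamide plus compounds at 15 concentrations and incubate 16 hr at 37C without CO2 before fluorescence reading.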

[5] = qHTS assay to identify small molecule agonists of the estrogen receptor beta (ER-beta) signaling pathway - cell viability counter screen (AID 1259380); conditions: ER-beta-bla HEK293T viability, CellTiter-Glo luminescence, 16 h; series mostly up to 92.4 µM; also: nearly all actives have a fitted effect of over 30% in size
Summary of the method: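 Cytotoxicity is measured in parallel with the reporter screen: after 16 hr compound exposure at 37C and a 2 hr LiveBLAzer step, CellTiter-Glo is added to the same ER-beta-UAS-bla HEK293T wells and luminescence read after 30 min.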

[6] = qHTS assay to identify small molecule antagonists of the estrogen receptor beta (ER-beta) signaling pathway - cell viability counter screen (AID 1259382); conditions: ER-beta-UAS-bla HEK293T viability, CellTiter-Glo luminescence, 16 h; series mostly up to 92.4 µM;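 also: HEK293T cells carrying ER-beta-UAS-bla reporter stimulated with estradiol; nearly all actives have a fitted effect of over 55% in size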
Summary of the method: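 Cytotoxicity counter screen multiplexed with the beta-lactamase antagonist assay: GripTite HEK293T ER-beta-bla cells were treated 16 hr with test chemicals in the presence of 1nM 17-beta-estradiol, and viability was measured by CellTiter-Glo.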

[7] = qHTS assay to identify small molecule agonists or antagonists of the thyroid stimulating hormone receptor (TSHR) signaling pathway - wild type cell line counter screen (AID 1259384; calls by dose curve); conditions: HEK293 wild type, cAMP HTRF counter-screen, active compounds read high; series mostly up to 92.4 µM
Summary of the method: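 Counter screen in untransfected Hek293: compounds (15-point titration, triplicate) plus phosphodiesterase inhibitor Ro20-1724 added after 18 h plating; 30 min RT. Intracellular cAMP via competitive d2/cryptate immunoassay, 1 h incubation.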

[8] = biological target: Thyrotropin receptor (Homo sapiens) (UniProt P16473); test: qHTS assay to identify small molecule antagonists of the thyroid stimulating hormone receptor (TSHR) signaling pathway (AID 1259385; calls by dose curve; also: nearly all actives have a fitted effect of over 20% in size); conditions: TSHR-HEK293 cAMP HTRF, TSH-stimulated antagonist mode; series mostly up to 92.4 µM
Chain of Thyrotropin receptor (Homo sapiens) (P16473 whole entry, looked up): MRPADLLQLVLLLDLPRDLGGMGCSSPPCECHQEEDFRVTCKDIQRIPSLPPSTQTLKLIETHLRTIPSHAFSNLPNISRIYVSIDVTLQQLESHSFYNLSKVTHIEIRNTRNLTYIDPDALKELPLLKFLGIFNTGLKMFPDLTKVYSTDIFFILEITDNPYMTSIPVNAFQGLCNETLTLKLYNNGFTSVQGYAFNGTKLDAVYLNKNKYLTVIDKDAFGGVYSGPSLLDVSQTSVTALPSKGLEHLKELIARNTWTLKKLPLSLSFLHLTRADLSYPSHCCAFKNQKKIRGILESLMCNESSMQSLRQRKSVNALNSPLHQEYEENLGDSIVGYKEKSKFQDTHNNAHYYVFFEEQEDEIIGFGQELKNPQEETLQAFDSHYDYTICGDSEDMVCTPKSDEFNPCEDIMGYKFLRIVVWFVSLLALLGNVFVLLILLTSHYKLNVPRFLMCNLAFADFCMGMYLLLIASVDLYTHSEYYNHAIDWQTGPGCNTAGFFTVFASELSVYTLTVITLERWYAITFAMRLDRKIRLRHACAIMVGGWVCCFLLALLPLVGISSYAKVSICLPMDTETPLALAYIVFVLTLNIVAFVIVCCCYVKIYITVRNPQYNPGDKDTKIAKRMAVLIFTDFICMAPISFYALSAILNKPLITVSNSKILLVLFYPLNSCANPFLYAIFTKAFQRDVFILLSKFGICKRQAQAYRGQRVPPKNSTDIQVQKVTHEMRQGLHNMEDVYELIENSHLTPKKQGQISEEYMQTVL
Summary of the method: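 Antagonist mode: compound-treated TSHR-expressing HEK293 cells were stimulated with 1.5 ng/mL TSH (final) in presence of Ro20-1724 for 30 min at RT. HTRF cAMP detection after 1 h; each compound tested at 15 concentrations, triplicate.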

[9] = qHTS assay to identify small molecule agonists of the estrogen receptor alpha (ER-alpha) signaling pathway in the presence of an antagonist - cell viability counter screen (AID 1259386); conditions: VM7Luc4E2 viability, CellTiter-Fluor fluorescence, 22 h; series mostly up to 92.4 µM;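 also: cells exposed to compounds for 22 h at 37 °C before the viability read; nearly all actives have a fitted effect of over 30% in size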
Summary of the method: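 Cytotoxicity was measured in parallel with the ERE-luciferase agonist screen, in the same wells. The cells were VM7Luc4E2, which endogenously express ER-alpha, and treatment was with compounds plus 10.0nM ICI-182,780 for 22hr.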

[10] = biological target: Progesterone receptor (Homo sapiens) (UniProt P06401); test: qHTS assay to identify small molecule agonists of the progesterone receptor (PR) signaling pathway (AID 1346784; calls by dose curve; also: nearly all actives have a fitted effect of over 30% in size); conditions: PR-UAS-bla HEK293T, beta-lactamase FRET ratio, 16 h; series mostly up to 92.4 µM
Chain of Progesterone receptor (Homo sapiens) (P06401 whole entry, looked up): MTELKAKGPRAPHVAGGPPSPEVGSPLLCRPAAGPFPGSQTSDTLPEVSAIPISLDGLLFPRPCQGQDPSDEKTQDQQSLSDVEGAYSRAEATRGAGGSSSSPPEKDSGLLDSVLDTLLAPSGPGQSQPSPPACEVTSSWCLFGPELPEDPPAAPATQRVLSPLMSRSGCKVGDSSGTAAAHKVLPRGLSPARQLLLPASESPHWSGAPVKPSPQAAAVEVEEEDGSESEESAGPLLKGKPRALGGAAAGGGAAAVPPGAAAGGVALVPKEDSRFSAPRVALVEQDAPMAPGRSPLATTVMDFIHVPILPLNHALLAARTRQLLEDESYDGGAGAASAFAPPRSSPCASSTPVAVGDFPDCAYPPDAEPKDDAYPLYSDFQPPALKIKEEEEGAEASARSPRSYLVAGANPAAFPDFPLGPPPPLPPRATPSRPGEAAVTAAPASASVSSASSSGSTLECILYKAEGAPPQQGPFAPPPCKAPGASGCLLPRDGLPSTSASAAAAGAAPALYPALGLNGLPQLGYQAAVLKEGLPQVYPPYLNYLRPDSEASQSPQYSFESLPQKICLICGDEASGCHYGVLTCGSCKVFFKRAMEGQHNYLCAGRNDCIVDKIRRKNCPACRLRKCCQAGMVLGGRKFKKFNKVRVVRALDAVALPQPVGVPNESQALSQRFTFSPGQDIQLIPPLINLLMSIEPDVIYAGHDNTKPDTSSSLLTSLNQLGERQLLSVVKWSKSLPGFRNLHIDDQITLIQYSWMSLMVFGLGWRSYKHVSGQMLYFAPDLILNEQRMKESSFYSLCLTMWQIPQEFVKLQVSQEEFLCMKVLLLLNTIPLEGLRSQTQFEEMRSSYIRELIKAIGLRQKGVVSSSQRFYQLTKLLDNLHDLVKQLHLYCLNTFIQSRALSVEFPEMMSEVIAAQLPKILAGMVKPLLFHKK
Summary of the method: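 Compounds were tested for PR agonism in HEK 293T cells bearing a beta-lactamase gene under UAS control. Treatment lasted 16 hr at 37C; signal came from fluorescence of a FRET substrate.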

[11] = qHTS assay to identify small molecule antagonists of the progesterone receptor (PR) signaling pathway - cell viability counter screen (AID 1346798); conditions: PR-UAS-bla HEK293T viability, CellTiter-Glo luminescence, 16 h; series mostly up to 42.5 µM; also: nearly all actives have a fitted effect of over 50% in size; also: potency is read from the fitted curve at half-maximal effect
Summary of the method: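 Following a 4 hr attachment, PR-UAS-bla HEK293T cells in charcoal-stripped FBS medium were exposed to compounds with R5020 for 16 hr; CellTiter-Glo was added and luminescence read after 30 min at room temperature.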

[12] = qHTS assay to identify small molecule agonists of the progesterone receptor (PR) signaling pathway - cell viability counter screen (AID 1346799; calls by dose curve; also: nearly all actives have a fitted effect of over 45% in size); conditions: PR-UAS-bla HEK293T viability, CellTiter-Glo luminescence, 16 h; series mostly up to 92.4 µM
Summary of the method: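 Here, 3,000 PR-UAS-bla HEK293T cells per well were treated with compounds for 16 hr after a 6 hr preincubation at 37C and 5% CO2; cell viability is the CellTiter-Glo luminescence signal.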

[13] = qHTS assay to identify small molecule antagonists of the TGF-beta/Smad signaling pathway - cell viability counter screen (AID 1346824); conditions: SBE-bla HEK293T viability, CellTiter-Glo luminescence; series mostly up to 76.8 µM; also: nearly all actives have a fitted effect of over 50% in size
Summary of the method: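 Cytotoxicity counter-screen run in the same wells as the beta-lactamase Smad reporter read: CellTiter-Glo luminescence after 30 min at room temperature. HEK 293T SBE-bla cells had 5 hr compound exposure at 37 C with TGF-beta1 (0.25 ng/mL stock).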

[14] = qHTS assay to identify small molecule agonists of the TGF-beta/Smad signaling pathway - cell viability counter screen (AID 1346829); conditions: SBE-bla HEK293T viability, CellTiter-Glo luminescence, 5 h; series mostly up to 76.8 µM; also: top concentration of the series differs between compounds; nearly all actives have a fitted effect of over 45% in size
Summary of the method: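 Here the cytotoxicity of library compounds is measured in SBE-bla HEK 293T cells treated for 5 hr, using CellTiter-Glo added to wells already read for the beta-lactamase reporter.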

[15] = qHTS assay to identify small molecule agonists of the TGF-beta/Smad signaling pathway (AID 1346859; active = well fitted activation curve with a large enough effect in the signal ratio in the repeat runs, not every such curve was filed as active; the % refers to the signal ratio); conditions: SBE-bla HEK293T, TGF-beta/Smad beta-lactamase reporter, 5 h; series mostly up to 76.8 µM
Summary of the method: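 Each well held 4,000 SBE-bla HEK 293T cells incubated overnight before compound addition; 5 hr later the cleavable FRET substrate went on for 2 hr at room temperature, and fluorescence was read at two emissions.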

[16] = biological target: Thyrotropin-releasing hormone receptor (Homo sapiens) (UniProt P34981); test: qHTS assay to identify small molecule antagonists of the thyrotropin-releasing hormone receptor (TRHR) signaling pathway (AID 1346877; active = well fitted inhibition curve with a large enough effect in the repeat runs, not every such curve was filed as active); conditions: TRHR-HEK293, TRH-induced calcium fluorescence, antagonist mode; series mostly up to 51.3 µM
Chain of Thyrotropin-releasing hormone receptor (Homo sapiens) (P34981 whole entry, looked up): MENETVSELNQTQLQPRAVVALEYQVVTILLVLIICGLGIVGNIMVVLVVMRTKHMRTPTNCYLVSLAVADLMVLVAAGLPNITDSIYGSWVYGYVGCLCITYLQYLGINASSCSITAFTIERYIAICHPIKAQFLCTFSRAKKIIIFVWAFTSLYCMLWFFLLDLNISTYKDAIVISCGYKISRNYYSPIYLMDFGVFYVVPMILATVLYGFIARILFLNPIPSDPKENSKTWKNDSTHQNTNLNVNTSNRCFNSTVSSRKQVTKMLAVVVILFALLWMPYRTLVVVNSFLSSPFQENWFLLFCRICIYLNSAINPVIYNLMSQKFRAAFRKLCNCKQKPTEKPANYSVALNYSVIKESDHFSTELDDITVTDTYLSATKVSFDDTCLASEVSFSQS
Summary of the method: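 Antagonism is measured as suppression of the calcium response to 1 nM TRH in TRHR-HEK293 cells that have been dye-loaded for 2 h at 37 °C after overnight plating. Each compound is tested at 15 concentrations in triplicate.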

[17] = biological target: Thyrotropin-releasing hormone receptor (Homo sapiens) (UniProt P34981); test: qHTS assay to identify small molecule agonists of the thyrotropin-releasing hormone receptor (TRHR) signaling pathway (AID 1346891; calls by dose curve); conditions: TRHR-HEK293 calcium fluorescence, agonist mode; series mostly up to 57.6 µM
Summary of the method: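 Screening of agonists relied on calcium signalling in HEK293 cells expressing human TRHR: dye loading 2 h at 37 °C preceded compound addition and a 3-min fluorescence time course.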

[18] = biological target: Estrogen receptor (Homo sapiens) (UniProt P03372); test: qHTS assay to identify small molecule agonists of the estrogen receptor alpha (ER-alpha) signaling pathway in the presence of an antagonist (AID 1259383; calls by dose curve; also: top concentration of the series differs between compounds; nearly all actives have a fitted effect of over 15% in size); conditions: VM7Luc4E2 cells, ERE-luciferase, +ICI-182,780, 22 h; series mostly up to 92.4 µM
Chain of Estrogen receptor (Homo sapiens) (P03372 whole entry, looked up): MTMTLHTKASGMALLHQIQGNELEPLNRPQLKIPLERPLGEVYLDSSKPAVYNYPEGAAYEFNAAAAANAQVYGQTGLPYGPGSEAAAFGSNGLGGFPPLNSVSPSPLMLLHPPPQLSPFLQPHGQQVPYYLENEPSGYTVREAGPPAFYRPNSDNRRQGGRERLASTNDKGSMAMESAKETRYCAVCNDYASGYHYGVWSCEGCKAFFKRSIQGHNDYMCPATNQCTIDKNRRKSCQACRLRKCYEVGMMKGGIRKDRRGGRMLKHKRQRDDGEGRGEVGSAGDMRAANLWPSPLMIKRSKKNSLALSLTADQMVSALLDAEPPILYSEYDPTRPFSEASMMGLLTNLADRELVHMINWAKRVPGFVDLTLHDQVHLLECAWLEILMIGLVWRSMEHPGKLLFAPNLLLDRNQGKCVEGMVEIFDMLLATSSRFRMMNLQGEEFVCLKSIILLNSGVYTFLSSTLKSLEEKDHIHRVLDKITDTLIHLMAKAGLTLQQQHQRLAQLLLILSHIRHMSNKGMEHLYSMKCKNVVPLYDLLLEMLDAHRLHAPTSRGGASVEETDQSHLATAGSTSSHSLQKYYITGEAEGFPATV
Summary of the method: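 Agonist-mode confirmation in the presence of the ER antagonist ICI-182,780 at 10.0nM final. Breast-derived VM7Luc4E2 reporter cells were exposed to compounds for 22hr, and ERE-driven luciferase was quantified by luminescence.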

[19] = biological target: Progesterone receptor (Homo sapiens) (UniProt P06401); test: qHTS assay to identify small molecule antagonists of the progesterone receptor (PR) signaling pathway (AID 1346795; active = well fitted inhibition curve with a large enough effect in the signal ratio in the repeat runs, not every such curve was filed as active; the % refers to the signal ratio); conditions: PR-UAS-bla HEK293T, beta-lactamase FRET ratio, 16 h; series mostly up to 92.4 µM
Summary of the method: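 In HEK293T cells bearing the PR-UAS-bla reporter, compound effects on promegestone-driven (1 nM) beta-lactamase expression are assessed after 16 hr using a fluorescent FRET substrate incubated 2 hr at room temperature.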

[20] = biological target: Androgen receptor (Homo sapiens) (UniProt P10275); test: qHTS assay to identify small molecule agonists of the androgen receptor (AR) signaling pathway in the presence of an antagonist (AID 1259381; calls by dose curve; also: nearly all actives have a fitted effect of over 15% in size); conditions: MDA-kb2 MMTV-luciferase, AR agonist + nilutamide, 16 h; series mostly up to 42.5 µM
Chain of Androgen receptor (Homo sapiens) (P10275 whole entry, looked up): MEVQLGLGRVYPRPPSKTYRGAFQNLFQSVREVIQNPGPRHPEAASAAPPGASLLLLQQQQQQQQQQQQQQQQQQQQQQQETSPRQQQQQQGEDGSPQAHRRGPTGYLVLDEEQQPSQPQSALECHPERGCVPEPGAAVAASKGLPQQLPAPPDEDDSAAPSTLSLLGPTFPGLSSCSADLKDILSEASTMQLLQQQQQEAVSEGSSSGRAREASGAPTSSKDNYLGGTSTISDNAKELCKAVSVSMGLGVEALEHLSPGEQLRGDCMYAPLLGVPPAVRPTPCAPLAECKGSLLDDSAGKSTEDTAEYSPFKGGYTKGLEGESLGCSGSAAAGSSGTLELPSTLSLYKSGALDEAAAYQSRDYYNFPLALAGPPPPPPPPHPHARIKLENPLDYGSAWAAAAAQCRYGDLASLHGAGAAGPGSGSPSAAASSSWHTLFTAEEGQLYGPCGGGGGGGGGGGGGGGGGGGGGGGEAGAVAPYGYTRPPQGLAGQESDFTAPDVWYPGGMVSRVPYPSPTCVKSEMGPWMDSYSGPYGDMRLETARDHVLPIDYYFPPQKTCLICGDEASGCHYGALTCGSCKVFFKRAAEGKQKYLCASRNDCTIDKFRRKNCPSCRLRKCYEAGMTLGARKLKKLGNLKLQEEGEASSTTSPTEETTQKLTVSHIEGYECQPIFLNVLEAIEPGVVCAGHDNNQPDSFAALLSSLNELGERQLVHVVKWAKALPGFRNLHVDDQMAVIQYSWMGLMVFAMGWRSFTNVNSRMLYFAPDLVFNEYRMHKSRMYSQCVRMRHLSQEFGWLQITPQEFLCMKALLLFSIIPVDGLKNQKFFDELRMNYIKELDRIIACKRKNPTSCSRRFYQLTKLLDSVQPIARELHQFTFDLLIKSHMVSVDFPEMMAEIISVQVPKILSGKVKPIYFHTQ
Summary of the method: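 Agonist-mode confirmation screen: human MDA-kb2 cells stably expressing luciferase under an MMTV promoter bearing AR and GR response elements, co-treated with 3.0uM nilutamide (final). Luminescence measured after 16hr compound incubation.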

Measured: Potency

CN1CCC[C@@H]1Cc1c[nH]c2ccc(CCS(=O)(=O)c3ccccc3)cc12
active: [1] 13.3 µM
not listed: [18] | [19] | [20]
inactive: all other assays above

CC(=O)OC1C2(C)CCC(C2)C1(C)C (centres undefined)
not listed: [19] | [20]
inactive: all other assays above

CCCCC(CC)COC(=O)COc1cc(Cl)c(Cl)cc1Cl (centres undefined)
not listed: [8] | [20]
inactive: all other assays above

Cc1cc(NS(=O)(=O)c2ccc(N)cc2)nc(C)n1
not listed: [19] | [20]
inactive: all other assays above

CC(C)CC(=O)OCc1ccccc1
not listed: [7] | [8] | [9] | [19] | [20]
inactive: all other assays above

NCCC(O)(P(=O)(O)O)P(=O)(O)O
not listed: [16] | [17] | [18] | [19] | [20]
inactive: all other assays above

CC1=C(O)C(=O)OC1C (centres undefined)
not listed: [18] | [20]
inactive: all other assays above

O=C1CCC(C2CCCCC2)CC1
not listed: [9] | [12] | [18] | [20]
inactive: all other assays above

Oc1ccccc1F
not listed: [5] | [20]
inactive: all other assays above

OC[C@H]1O[C@@H](O[C@H]2[C@H](O)[C@@H](O)[C@H](O)O[C@@H]2CO)[C@H](O)[C@@H](O)[C@H]1O
not listed: [5] | [12]
inactive: all other assays above

CN1CCN(c2c(F)cc3c(=O)c(C(=O)O)cn4c3c2SCC4)CC1
not listed: [5] | [10] | [20]
inactive: all other assays above

C=CCCCCCCCCO
not listed: [3] | [5] | [12] | [20]
inactive: all other assays above

CC(C)NCC(O)COc1ccc(CCOCC2CC2)cc1 (centres undefined)
not listed: [7] | [8] | [16] | [17] | [18] | [20]
inactive: all other assays above

CC(C)=CCC[C@](C)(O)[C@@H]1CC=C(C)CC1
not listed: [9] | [11] | [16] | [17] | [18] | [20]
inactive: all other assays above

CCOC(=O)C1CC(=O)C(=C(O)C2CC2)C(=O)C1 (centres undefined)
not listed: [5] | [20]
inactive: all other assays above

CCCCNC(=S)NCCCC
active: [11] 9.69 µM
not listed: [3] | [5] | [6] | [10] | [19] | [20]
inactive: all other assays above
